Measurements reported in the supplement of paper PMC11006884.
Targets with a hit are over-represented here; the source holds about 6,500 in all. About 2% of all pairs of compound and target were hits. Values without a mark were called inactive.

Compound: COC(=O)C#Cc1ccccc1 [methyl 3-phenylpropiolate]
Experiment: log2 ratio of iodoacetamide-alkyne labeling of the cysteine site, DMSO over compound (competition); higher = stronger covalent engagement of the cysteine by the compound, active = 1 or more
Conditions: 500 µM; treatment time 1 h; system: HEK293T cell lysate
How it was run: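 Three replicates, each with duplicate channels, were prepared from HEK293T lysate (2 mg/mL) treated with vehicle or electrophile at 500 µM for 1 h at ambient temperature. Iodoacetamide alkyne was then applied for 1 h, and samples were clicked to sCIP-TMT reagents, pooled, trypsin-digested overnight at 37 °C, enriched on streptavidin, acid-eluted and analysed on Orbitrap Eclipse LC-MS/MS with FAIMS, with FragPipe quantification. The log2 competition ratio per cysteine is the mean control-channel divided by the mean compound-channel reporter intensity. Cysteines quantified in only one replicate were left out.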

Chain of UniProt Q02952 (Q02952 whole entry, looked up): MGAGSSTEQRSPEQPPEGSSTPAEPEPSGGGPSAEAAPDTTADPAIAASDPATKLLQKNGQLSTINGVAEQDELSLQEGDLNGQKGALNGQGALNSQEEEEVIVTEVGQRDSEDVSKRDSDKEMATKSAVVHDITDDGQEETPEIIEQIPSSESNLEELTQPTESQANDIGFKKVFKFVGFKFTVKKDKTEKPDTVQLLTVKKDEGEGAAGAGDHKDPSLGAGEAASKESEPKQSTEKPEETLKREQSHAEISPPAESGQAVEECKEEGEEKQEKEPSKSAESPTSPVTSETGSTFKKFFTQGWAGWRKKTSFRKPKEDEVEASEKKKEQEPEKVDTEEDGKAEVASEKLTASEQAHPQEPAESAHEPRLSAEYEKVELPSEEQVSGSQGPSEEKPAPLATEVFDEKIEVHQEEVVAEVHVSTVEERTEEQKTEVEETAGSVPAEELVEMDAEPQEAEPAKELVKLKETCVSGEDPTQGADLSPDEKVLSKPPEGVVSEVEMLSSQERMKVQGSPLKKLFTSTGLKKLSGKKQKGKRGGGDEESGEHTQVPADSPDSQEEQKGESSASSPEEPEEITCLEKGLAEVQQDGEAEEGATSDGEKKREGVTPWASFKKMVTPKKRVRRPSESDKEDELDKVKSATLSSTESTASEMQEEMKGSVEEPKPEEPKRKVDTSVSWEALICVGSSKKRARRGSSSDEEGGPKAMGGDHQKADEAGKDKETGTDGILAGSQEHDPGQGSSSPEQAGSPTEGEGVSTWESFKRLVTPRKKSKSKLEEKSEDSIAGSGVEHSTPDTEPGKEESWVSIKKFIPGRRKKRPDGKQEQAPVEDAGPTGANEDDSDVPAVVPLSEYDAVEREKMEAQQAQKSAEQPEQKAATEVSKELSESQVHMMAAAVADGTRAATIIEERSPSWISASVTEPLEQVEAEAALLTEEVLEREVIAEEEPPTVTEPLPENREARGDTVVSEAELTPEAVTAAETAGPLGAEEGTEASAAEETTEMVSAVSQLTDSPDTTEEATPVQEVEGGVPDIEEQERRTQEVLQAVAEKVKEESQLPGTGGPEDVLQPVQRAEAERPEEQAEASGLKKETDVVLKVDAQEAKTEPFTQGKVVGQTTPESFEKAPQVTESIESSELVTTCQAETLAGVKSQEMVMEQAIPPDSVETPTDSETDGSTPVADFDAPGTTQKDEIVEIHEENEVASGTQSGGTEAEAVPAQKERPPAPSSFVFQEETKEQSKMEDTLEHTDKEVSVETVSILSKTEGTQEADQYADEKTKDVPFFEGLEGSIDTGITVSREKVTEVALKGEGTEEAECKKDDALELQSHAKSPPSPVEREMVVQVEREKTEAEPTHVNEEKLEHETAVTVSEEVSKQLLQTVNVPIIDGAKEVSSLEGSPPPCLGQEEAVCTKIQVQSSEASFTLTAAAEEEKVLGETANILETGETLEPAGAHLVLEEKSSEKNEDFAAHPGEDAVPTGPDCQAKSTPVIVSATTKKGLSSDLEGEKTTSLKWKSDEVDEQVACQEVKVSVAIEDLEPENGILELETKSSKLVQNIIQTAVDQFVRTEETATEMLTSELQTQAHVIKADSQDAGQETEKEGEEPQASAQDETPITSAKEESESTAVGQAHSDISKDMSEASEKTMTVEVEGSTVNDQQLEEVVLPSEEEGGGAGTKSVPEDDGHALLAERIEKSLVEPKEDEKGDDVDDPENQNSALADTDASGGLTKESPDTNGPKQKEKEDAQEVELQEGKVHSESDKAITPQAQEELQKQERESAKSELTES
Chain of UniProt Q05639 (Q05639 whole entry, looked up): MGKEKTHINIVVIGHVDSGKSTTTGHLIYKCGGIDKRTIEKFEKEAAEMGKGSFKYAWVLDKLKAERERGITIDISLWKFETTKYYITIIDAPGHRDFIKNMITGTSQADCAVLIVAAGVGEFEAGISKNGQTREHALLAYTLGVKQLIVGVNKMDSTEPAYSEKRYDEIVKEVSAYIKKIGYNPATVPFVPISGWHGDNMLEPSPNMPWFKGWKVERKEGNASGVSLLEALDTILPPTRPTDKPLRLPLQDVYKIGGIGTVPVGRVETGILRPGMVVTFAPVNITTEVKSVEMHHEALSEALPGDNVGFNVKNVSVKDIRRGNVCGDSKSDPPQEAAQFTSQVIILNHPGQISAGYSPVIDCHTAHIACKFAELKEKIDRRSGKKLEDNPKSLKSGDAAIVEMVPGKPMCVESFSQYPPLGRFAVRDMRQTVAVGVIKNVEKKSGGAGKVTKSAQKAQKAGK
Chain of UniProt Q14C86 (Q14C86 whole entry, looked up): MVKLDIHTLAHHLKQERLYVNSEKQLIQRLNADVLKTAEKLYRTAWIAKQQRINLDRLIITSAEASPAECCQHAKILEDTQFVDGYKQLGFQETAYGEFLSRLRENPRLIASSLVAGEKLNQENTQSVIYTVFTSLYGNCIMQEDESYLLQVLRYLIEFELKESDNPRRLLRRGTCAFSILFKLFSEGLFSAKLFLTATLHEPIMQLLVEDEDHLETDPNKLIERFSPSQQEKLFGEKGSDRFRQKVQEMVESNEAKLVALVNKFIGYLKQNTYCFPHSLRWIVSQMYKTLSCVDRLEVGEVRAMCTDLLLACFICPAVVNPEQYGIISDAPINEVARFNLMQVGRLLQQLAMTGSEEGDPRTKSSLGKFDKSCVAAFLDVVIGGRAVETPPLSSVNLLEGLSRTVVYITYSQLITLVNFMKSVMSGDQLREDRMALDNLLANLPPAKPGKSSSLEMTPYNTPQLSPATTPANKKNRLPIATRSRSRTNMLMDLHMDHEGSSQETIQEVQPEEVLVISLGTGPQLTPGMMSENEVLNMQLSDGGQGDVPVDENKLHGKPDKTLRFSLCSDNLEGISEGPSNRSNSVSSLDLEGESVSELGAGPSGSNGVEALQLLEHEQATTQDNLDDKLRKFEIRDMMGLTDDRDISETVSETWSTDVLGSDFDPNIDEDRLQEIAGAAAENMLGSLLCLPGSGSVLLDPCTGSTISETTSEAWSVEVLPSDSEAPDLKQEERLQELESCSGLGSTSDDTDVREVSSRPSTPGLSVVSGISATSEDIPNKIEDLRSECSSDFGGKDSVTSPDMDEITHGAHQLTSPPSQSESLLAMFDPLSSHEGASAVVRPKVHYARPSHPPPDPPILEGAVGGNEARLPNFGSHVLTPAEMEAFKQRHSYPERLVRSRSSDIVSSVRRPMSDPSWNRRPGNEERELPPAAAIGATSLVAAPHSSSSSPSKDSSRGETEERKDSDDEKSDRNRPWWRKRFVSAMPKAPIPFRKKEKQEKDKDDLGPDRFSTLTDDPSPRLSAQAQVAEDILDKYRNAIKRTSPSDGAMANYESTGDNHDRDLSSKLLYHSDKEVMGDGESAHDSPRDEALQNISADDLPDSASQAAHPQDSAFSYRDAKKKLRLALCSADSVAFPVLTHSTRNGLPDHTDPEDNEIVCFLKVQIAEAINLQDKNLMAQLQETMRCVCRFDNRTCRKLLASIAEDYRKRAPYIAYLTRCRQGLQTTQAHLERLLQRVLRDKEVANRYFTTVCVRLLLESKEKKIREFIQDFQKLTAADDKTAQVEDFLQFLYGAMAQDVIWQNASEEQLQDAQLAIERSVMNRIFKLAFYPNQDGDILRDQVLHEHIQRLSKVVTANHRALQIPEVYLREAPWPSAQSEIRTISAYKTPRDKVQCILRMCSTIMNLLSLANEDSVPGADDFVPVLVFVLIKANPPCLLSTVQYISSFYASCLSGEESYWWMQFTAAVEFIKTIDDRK
Chain of UniProt Q14697 (Q14697 whole entry, looked up): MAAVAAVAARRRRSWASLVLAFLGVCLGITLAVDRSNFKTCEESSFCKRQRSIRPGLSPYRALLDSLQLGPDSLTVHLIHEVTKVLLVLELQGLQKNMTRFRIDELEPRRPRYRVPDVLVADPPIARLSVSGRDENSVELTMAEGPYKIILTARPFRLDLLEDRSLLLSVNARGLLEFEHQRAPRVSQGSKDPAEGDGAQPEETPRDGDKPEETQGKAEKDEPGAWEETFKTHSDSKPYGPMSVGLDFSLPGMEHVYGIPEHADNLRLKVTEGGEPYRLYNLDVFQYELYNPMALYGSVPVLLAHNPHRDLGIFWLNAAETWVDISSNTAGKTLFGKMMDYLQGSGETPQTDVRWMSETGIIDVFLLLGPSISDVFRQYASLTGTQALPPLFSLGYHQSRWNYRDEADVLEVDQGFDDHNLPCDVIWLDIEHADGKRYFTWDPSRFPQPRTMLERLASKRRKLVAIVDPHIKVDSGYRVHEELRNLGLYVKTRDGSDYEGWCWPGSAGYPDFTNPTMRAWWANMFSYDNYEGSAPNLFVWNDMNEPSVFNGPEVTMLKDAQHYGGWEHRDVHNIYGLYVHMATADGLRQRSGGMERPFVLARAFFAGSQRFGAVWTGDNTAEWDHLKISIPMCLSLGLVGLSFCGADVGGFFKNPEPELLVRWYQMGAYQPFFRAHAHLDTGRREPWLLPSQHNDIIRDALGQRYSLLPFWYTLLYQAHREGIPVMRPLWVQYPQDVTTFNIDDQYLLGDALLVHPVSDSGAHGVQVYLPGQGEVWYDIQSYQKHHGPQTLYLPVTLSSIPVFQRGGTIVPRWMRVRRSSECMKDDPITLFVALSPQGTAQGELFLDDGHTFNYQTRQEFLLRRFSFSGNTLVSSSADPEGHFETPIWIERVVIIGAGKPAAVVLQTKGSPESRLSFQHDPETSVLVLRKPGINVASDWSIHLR
Chain of UniProt Q15417 (Q15417 whole entry, looked up): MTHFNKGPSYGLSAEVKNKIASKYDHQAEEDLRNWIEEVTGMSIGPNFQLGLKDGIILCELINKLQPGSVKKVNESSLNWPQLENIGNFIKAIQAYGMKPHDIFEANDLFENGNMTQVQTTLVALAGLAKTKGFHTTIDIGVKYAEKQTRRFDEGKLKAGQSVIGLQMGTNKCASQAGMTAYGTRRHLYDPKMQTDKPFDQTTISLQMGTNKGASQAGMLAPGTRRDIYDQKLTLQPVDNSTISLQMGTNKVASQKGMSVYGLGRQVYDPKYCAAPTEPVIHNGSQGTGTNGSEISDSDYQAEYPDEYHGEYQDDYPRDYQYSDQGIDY

| Target | log2 ratio of iodoacetamide-alkyne labeling |
| --- | --- |
| AKAP12 C1407 (UniProt Q02952) | 1.16 (active) |
| CTTN C112 (UniProt Q14247) | 0.88 |
| UniProt P60891_C41 | -0.0365 |
| CAP1 C93 (UniProt Q01518) | 0.152 |
| RRP1B C628 (UniProt Q14684) | 0.838 |
| IAH1 C4 (UniProt Q2TAA2) | 2.43 (active) |
| ERCC6L C356 (UniProt Q2NKX8) | 0.193 |
| HNRNPH2 C34 (UniProt P55795) | 0.0589 |
| GANAB C423 (UniProt Q14697) | 0.019 |
| PTPN13 C937 (UniProt Q12923) | 0.773 |
| EEF1A2 C326 (UniProt Q05639) | 0.25 |
| UniProt P62753_C12 | 0.196 |
| LLGL1 C1059 (UniProt Q15334) | 0.241 |
| SART3 C472 (UniProt Q15020) | 0.326 |
| TLE1 C526 (UniProt Q04724) | 1.15 (active) |
| RING1 C69 (UniProt Q06587) | 0.171 |
| UniProt Q15042_C335 | 0.153 |
| SUCLG1 C181 (UniProt P53597) | 1.72 (active) |

| Target | log2 ratio of iodoacetamide-alkyne labeling |
| --- | --- |
| NUP98 C1312 (UniProt P52948) | 0.426 |
| UniProt Q15365_C158 | 0.366 |
| GAPVD1 C568 (UniProt Q14C86) | 0.475 |
| AARS2 C750 (UniProt Q5JTZ9) | 0.846 |
| HCCS C66 (UniProt P53701) | 0.724 |
| EEA1 C1405 (UniProt Q15075) | 0.0817 |
| CNN3 C173 (UniProt Q15417) | 1.01 (active) |
| PPA1 C114 (UniProt Q15181) | -0.223 |
| IAH1 C9 (UniProt Q2TAA2) | 2.43 (active) |
| UniProt Q3LXA3_C24 | 0.218 |
| ZNF638 C1930 (UniProt Q14966) | -0.212 |
| TBCE C371 (UniProt Q15813) | 0.185 |
| UniProt P55196_C942 | 1.05 (active) |
| UniProt P62258_C97 | -0.063 |
| MAP7D1 C373 (UniProt Q3KQU3) | 0.815 |
| COPB1 C248 (UniProt P53618) | -0.00654 |
| LLGL1 C697 (UniProt Q15334) | 0.999 |
| MRPS11 C186 (UniProt P82912) | 0.527 |
